# In PubChem BioAssay (EPA / NIEHS):
# Results filed as inconclusive are left out. Activity calls are given as the source filed them. Rule for the calls, unless noted: active = hit-call score of the fitted dose curve at least 0.9, where 1 is the maximum; inconclusive = response in the unintended direction; inactive = score below 0.9.
# What was measured:
# [1] = STM_H9_OrnCyssISnorm_ratio: Stemina devTOX quickPredict H9 human embryonic stem cell (hESC)-based Assay for Ornithine (ORN):Cystine (CYSS) Ratio (AID 2283714)
# Outline: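 UPLC-HRMS of spent media: ORN/CYSS ratio of internal-standard-normalized percentages, DMSO (0.1%) baseline. Pluripotent H9 hESCs, 72h exposure, daily re-dosing with fresh media; last 24h media collected.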
# [2] = biological target: zebrafish Estrogen Receptor (ESR1), esr1 (gene 259252) (UniProt P57717); assay: ATG_zfER1_XSP1: Attagene TRANS-FACTORIAL Multi-Species (XSP1) HepG2 Assay for zebrafish Estrogen Receptor (ESR1) (AID 2283772)
# Outline: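 HepG2 cells were transiently transfected with multiplexed GAL4-UAS reporter units driven by chimeric NR-GAL4 proteins, dosed for 24 h with 3 nM 6-alpha-fluorotestosterone present, and reporter mRNA quantified by RT-PCR and capillary electrophoresis versus DMSO.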
# [3] = system: zebrafish Estrogen Receptor (ESR2B), gene 317733; assay: ATG_zfER2b_XSP1: Attagene TRANS-FACTORIAL Multi-Species (XSP1) HepG2 Assay for zebrafish Estrogen Receptor (ESR2B) (AID 2283773)
# Outline: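 Multiplexed TRANS format in transfected HepG2 liver cells, chimeric NR-Gal4 from zebrafish ESR2B. 24 h dosing; medium contains 3 nM 6-alpha-fluorotestosterone. mRNA induction by RT-PCR/CE, positive direction vs DMSO.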
# [4] = system: frog Estrogen Receptor (ESR2), gene 100174814; assay: ATG_frER2_XSP1: Attagene TRANS-FACTORIAL Multi-Species (XSP1) HepG2 Assay for frog Estrogen Receptor (ESR2) (AID 2283774)
# Outline: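 HepG2, transient MRTU transfection (GAL4-UAS reporters, exogenous NR-Gal4 chimeras); 24 h compound exposure; 3 nM 6α-fluorotestosterone co-added; total RNA → RT-PCR → 6-FAM primer extension → HpaI → CE. Positive direction vs DMSO.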
# [5] = ACEA_AR_agonist_AUC_viability: ACEA Biosciences xCELLigence Real-Time Cell Analysis on Androgen Receptor Agonism for Viability (AID 2283775);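 for AC50: viability read 80 hours after compound addition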
# Outline: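 22Rv1 cells; impedance growth kinetics; 8-pt 1:4 dilutions from 100 uM top final, ≤0.5% DMSO; n = 2; 80 h read; AUC viability, loss-of-signal vs DMSO.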
# [6] = biological target: Luciferin 4-monooxygenase (Photinus pyralis) (UniProt P08659); assay: CCTE_Simmons_QuantiLum_inhib_2: CCTE's Firefly Luciferase Inhibition Assay, Simmons Lab (AID 2283767);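 for AC50: potency for inhibitors that lower luciferase luminescence relative to DMSO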
# Outline: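 First, 5 ng purified luciferase in phosphate buffer with BSA is dispensed per well. Next, test chemicals (5 nM to 87.5 uM final, 0.5% DMSO) are added and incubated 30 min at 37C in darkness. Finally, luciferin reagent is injected and luminescence read kinetically.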
# [7] = system: chicken Androgen Receptor (AR), gene 422165; assay: ATG_chAR_XSP1: Attagene TRANS-FACTORIAL Multi-Species (XSP1) HepG2 Assay for chicken Androgen Receptor (AR) (AID 2283768)
# Outline: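 Reporter mRNA read by RT-PCR with fluorescent labelling and capillary electrophoresis 24 h after chemical dosing of transiently transfected HepG2 cells. Chicken AR-Gal4 chimera, partially stimulated with 3 nM 6-alpha-fluorotestosterone; activity fitted upward relative to DMSO.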
# [8] = system: frog Androgen Receptor (AR), gene 399456; assay: ATG_frAR_XSP1: Attagene TRANS-FACTORIAL Multi-Species (XSP1) HepG2 Assay for frog Androgen Receptor (AR) (AID 2283770)
# [9] = system: zebrafish Androgen Receptor (AR), gene 100005148; assay: ATG_zfAR_XSP1: Attagene TRANS-FACTORIAL Multi-Species (XSP1) HepG2 Assay for zebrafish Androgen Receptor (AR) (AID 2283771)
# Outline: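 Gain-of-signal versus DMSO was measured as reporter transcripts quantified by RT-PCR, fluorescent labelling and capillary electrophoresis after 24 h chemical exposure. The cells were HepG2 expressing a chimeric zebrafish AR-GAL4, co-stimulated with 3 nM 6-alpha-fluorotestosterone.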
# [10] = CEETOX_H295R_MTT_cell_viability: Viability Assessment in the CeeTox HT-H295R MTT Assay (AID 2283718; active = hit-call score of the fitted dose curve at least 0.9, where 1 is the maximum; inactive = score below 0.9)
# Outline: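 Human H295R adrenal cells, prestimulated 48 h with 10 uM forskolin, were exposed 48 h to chemicals in 0.1% DMSO. Viability was measured in the same wells by MTT (0.5 mg/ml, 4 h, 37 C), absorbance 570/650 nm, as percent of controls.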
# Sequence of Luciferin 4-monooxygenase (Photinus pyralis) (P08659 whole entry, looked up): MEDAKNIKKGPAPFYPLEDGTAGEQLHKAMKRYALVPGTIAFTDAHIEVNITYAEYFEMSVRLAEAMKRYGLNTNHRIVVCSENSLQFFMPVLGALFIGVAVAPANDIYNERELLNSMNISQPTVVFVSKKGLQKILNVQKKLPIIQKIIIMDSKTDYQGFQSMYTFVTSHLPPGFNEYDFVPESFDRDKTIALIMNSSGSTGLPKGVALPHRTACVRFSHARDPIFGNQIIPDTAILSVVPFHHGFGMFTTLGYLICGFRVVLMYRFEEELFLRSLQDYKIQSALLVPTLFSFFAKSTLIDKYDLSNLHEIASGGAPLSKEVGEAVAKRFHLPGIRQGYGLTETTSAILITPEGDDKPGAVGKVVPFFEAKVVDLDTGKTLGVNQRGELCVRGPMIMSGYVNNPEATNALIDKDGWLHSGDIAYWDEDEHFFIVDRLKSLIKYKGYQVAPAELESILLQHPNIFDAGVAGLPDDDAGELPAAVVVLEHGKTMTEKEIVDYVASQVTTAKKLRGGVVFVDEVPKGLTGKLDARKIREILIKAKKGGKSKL
# Sequence of zebrafish Estrogen Receptor (ESR1), esr1 (gene 259252) (P57717 whole entry, looked up, the tested form may be a part): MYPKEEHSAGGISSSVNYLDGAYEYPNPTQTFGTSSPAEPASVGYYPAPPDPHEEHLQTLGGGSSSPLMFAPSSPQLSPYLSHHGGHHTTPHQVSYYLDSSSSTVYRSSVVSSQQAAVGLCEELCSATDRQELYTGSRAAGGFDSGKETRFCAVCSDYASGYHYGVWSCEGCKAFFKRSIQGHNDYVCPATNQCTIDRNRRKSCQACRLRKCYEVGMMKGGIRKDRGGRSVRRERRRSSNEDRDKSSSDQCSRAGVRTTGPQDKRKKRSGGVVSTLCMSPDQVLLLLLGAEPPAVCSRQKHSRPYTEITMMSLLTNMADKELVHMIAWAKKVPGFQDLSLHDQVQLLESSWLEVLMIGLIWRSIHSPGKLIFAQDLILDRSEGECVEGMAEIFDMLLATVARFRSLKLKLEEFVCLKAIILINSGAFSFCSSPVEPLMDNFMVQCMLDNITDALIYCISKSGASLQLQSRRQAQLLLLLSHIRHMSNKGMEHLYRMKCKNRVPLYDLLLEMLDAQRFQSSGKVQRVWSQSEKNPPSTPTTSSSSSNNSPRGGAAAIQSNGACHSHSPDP
compound,measurement,setting,value
CCN=C1C=CC(=C(c2ccc(N(CC)CC)cc2)c2ccc(N(CC)CC)cc2)c2ccccc21,AC50,[1],0.151 µM (active)
CCN=c1cc2oc3cc(NCC)c(C)cc3c(-c3ccccc3C(=O)OCC)c-2cc1C,AC50,[1],0.0769 µM (active)
C[C@]12CC[C@H]3C(=CCc4cc(O)ccc43)[C@@H]1CCC2=O,AC50,[2],0.0231 µM (active)
same,AC50,[3],0.0172 µM (active)
same,AC50,[4],0.0196 µM (active)
CCC(Cc1c(I)cc(I)c(N)c1I)C(=O)O (configuration not stated),outcome,[5],inactive
CCCCCCCCCCCCCC[P+](CCCC)(CCCC)CCCC,AC50,[6],83 µM (active)
same,AC50,[5],0.0138 µM (active)
CCOC(OCC)OCC,outcome,[5],inactive
Cc1ccc([N+](=O)[O-])c(C)c1,outcome,[5],inactive
Cc1ccc(O)cn1,outcome,[6],inactive
O=C(c1ccccc1)c1ccc(O)cc1O,outcome,[6],inactive
same,AC50,[7],1.98 µM (active)
same,AC50,[8],3.28 µM (active)
same,outcome,[9],inactive
same,AC50,[2],4.2 µM (active)
same,AC50,[3],2.7 µM (active)
same,AC50,[4],1.05 µM (active)
CCCCC(CC)COC(=O)c1ccc(N(C)C)cc1 (configuration not stated),outcome,[10],inactive
same,outcome,[5],inactive
CCCCOC(=O)C(C)O (configuration not stated),outcome,[5],inactive
CCOC(=O)C1CC(=O)C(=C(O)C2CC2)C(=O)C1 (configuration not stated),outcome,[5],inactive
CCCCCCCCn1sc(Cl)c(Cl)c1=O,AC50,[5],21.3 µM (active)
CC(C)(C)c1cc(Cc2cc(C(C)(C)C)c(O)c(C(C)(C)C)c2)cc(C(C)(C)C)c1O,outcome,[6],inactive
same,outcome,[5],inactive
COCCOCCC[Si](C)(O[Si](C)(C)C)O[Si](C)(C)C,outcome,[5],inactive
CCc1cc(Cc2cc(CC)c(N)c(CC)c2)cc(CC)c1N,outcome,[5],inactive
N#Cc1ccccc1O,outcome,[10],inactive
same,outcome,[5],inactive
CCCCCCCC/C=C\CCCCCCCC(=O)N(C)CC(=O)O,outcome,[6],inactive
O=c1cccc[nH]1,outcome,[6],inactive
O=C1C=CC(=O)N1c1ccccc1,outcome,[10],inactive
same,outcome,[5],inactive
Cc1ccc(O)c(-n2nc3ccccc3n2)c1,AC50,[6],1.54 µM (active)
same,outcome,[5],inactive
CC(C)OC=O,outcome,[6],inactive
same,outcome,[5],inactive
CC(=O)CCC(C)C,outcome,[5],inactive
CCCCCCCCCCCCC[N+](C)(C)Cc1ccccc1,outcome,[10],inactive
same,outcome,[6],inactive
same,AC50,[5],2.99 µM (active)
CC(C)Nc1ccc(NC(C)C)c2c1C(=O)c1ccccc1C2=O,outcome,[5],inactive
